# Rows were chosen to be rich in hits. Some 10% of all compounds tested hit in one or more screens of this group.
# BAZ2B block = qHTS Assay for Inhibitors of BAZ2B | Bromodomain adjacent to zinc finger domain protein 2B (Homo sapiens), Q9UIF8 | Potency, µM (top dose mostly 114 µM), most hits filed as inhibitors | hit rate 4.4% among 360,000 | AID 504333, 2011 | AlphaScreen BAZ2B-H3K14Ac peptide displacement; also: nearly all actives have a fitted effect of over 60% in size
#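 Compounds, titrated to a top concentration of 110 uM, were incubated 30 min at room temperature with preformed BAZ2B/acetyl-K14 H3 peptide complex (50 nM each). Proximity signal was measured by AlphaScreen after 20 min with beads.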
# JMJD2A Tudor = qHTS Assay for Inhibitors of JMJD2A-Tudor Domain. AlphaScreen JMJD2A-Tudor / H3K4me3 peptide binding. Potency, µM (top dose mostly 114 µM), hits mostly inhibitors. hit rate 4.4% among 390,000; also: nearly all actives have a fitted effect of over 50% in size
# Six1-Eya2 inh = qHTS Assay for Inhibitors of the Six1/Eya2 Interaction; Homeobox protein SIX1 (Homo sapiens) + Protein phosphatase EYA2 (Homo sapiens), …; AlphaScreen GST-Six1/His-Eya2 binding, biochemical; active compounds read low; activity change, % (test concentration not listed); hit rate 0.56% among 360,000; in the data active = activity change below about -65%; inconclusive = mostly about -30% to -63%
#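 Six1/Eya2 binding was read as AlphaScreen signal after compounds were pinned into GST-Six1 plus His-tagged Eya2 (5X stock 250/500 nM) in pH 8.0 Tris/NaCl/TCEP buffer, beads added, then incubated 1 h, 37 C, dark.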
# HP1b binding inh = HTS for Inhibitors of HP1-beta Chromodomain Interactions with Methylated Histone Tails | AlphaScreen HP1-beta / biotin-H3K9me3 peptide binding | Potency, µM (titrated, usually from 114 µM), actives largely listed as inhibitors | hit rate 0.56% among 390,000; also: nearly all actives have a fitted effect of over 70% in size
#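 AlphaScreen: HP1-beta (50 nM) preformed 30 min with biotin-H3(1-18)K9me3 peptide (50 nM) in PBS pH 7.4, 0.01% Tween-20. Compound added for 30 min at RT, then streptavidin donor/nickel chelate acceptor beads (10 ug/mL) for 30 min.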
# G9a block = qHTS Assay for Inhibitors of Histone Lysine Methyltransferase G9a | Potency, µM (titrated, usually from 102 µM), usual class: inhibitors | hit rate 8.8% among 350,000 | Histone-lysine N-methyltransferase EHMT2 (Homo sapiens), Q96KQ7 | AID 504332, 2011 | G9a H3K9 monomethylation, AlphaScreen, 2 h; also: nearly all actives have a fitted effect of over 75% in size
#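 AlphaScreen detection with an anti-monomethyl H3K9 antibody quantified product after a 2 h room-temperature reaction containing 500 nM biotinylated H3K9 peptide, 20 µM SAM and 20 nM enzyme, which had been preincubated 15 min with compound.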
# CtBP-E1A blk = qHTS Assay for Inhibitors of the CtBP/E1A Interaction | CtBP / adenovirus E1A interaction (AlphaScreen) | AlphaScreen GST-E1A/His-CtBP binding, 1536-well; active compounds read low | activity change, % (test concentration not listed) | hit rate 0.49% among 340,000 | AID 651724, 2012; in the data active = activity change below about -65%; inconclusive = mostly about -30% to -63%
#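 Protein mix (5X: 125 nM each GST-E1A, His-CtBP) was incubated with pinned compound 2 h at 37 deg C in dark, in 50 mM Tris pH 8.0 buffer with 300 mM NaCl. Glutathione donor and nickel acceptor beads followed; AlphaScreen signal read after 1 h.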
# Numbers stand for hits; - = inactive; ? = inconclusive; . = no result given; ! = not active in a repeat; [ ] = another dose, or the depositor's remark. Unless noted, calls follow the shape of the dose curve; as a rule, active = well fitted inhibition curve with a large enough effect; inconclusive = small, poorly fitted or top-dose-only effect; inactive = no such curve, though single readings can be large or run the other way.
SMILES,BAZ2B block,JMJD2A Tudor,Six1-Eya2 inh,HP1b binding inh,G9a block,CtBP-E1A blk
CCOC(=O)c1c(C)[nH]c(C)c1S(=O)(=O)N(C)CC(=O)Nc1ccc(CC)cc1,-,-,.,-,-,.
CN(C)C(=O)c1ccc(N=Nc2c(O)c3ccccc3[nH]c2=O)cc1,.,-,-,-,.,-
CCN(CC)CCOc1ccc(/C(=C(/Cl)c2ccccc2)c2ccccc2)cc1,?,56.2µM,-,?,.,?
Cc1cc(NS(=O)(=O)c2ccccc2)cc(Cl)c1O,-,89µM,-,-,2.2µM,-
CCc1nnc(SCc2nc(-c3ccc(OC)cc3)oc2C)c2cc3sccc3n12,-,-,.,-,-,.
Cc1ccccc1OCc1nc2ccccc2c(=O)n1/N=C/c1ccco1,-,-,-,-,?,-
Cc1cc(C)cc(-n2c(SCC(=O)Nc3nnc(C)s3)nc3c([nH]c4ccccc43)c2=O)c1,-,-,.,-,-,.
COc1ccc(N2C(=O)C(Cl)=C(NCc3ccccc3)C2=O)cc1,-,-[11.4 µM],-,-,45µM,-
COc1ccc(-n2c(=O)c3c(c4cc(OC)ccc4n3C)n(CCC(C)C)c2=O)cc1,-,-,.,-,-,.
CCOC(=O)c1c(-c2ccccc2)csc1NC(=O)c1cc(S(=O)(=O)N2CCOCC2)ccc1C,-,-,-,?,31.6µM,-
CCn1c2ccccc2c2cc(NC(=O)CSc3nnc(C4CC4)n3Cc3ccco3)ccc21,-,-,-,-,10µM,-
CCC(Oc1ccc(F)cc1)C(=O)Nc1c(C(=O)c2ccc(C)cc2)oc2ccccc12 (stereo not given),-,-,.,-,-,.
S=c1[nH]nc(-c2ccc(Br)cc2)n1-c1ccc(Br)cc1,-,-,-,-,8.9µM,.
COc1ccc(-c2cnc(SCC(=O)Nc3ccc4c(c3)OCO4)n2Cc2ccco2)cc1,?,20µM,?,?,25.1µM,?
Cc1c(C(=O)c2ccc(Cl)c([N+](=O)[O-])c2)c2ccccn2c1CCC#N,?,?,-,?,?,-
Cc1cc(OC(=O)c2ccc3ccccc3c2)c([N+](=O)[O-])c(=O)[nH]1,-,-,-,-,45µM,-
CC(/C=N/n1c(-c2cc(C)[nH]n2)n[nH]c1=S)=C\c1ccccc1,-,?,-,-,?,-
CCOC(=O)c1sc(NC(=O)Cc2ccccc2OC)nc1C,-,-,-,-,40µM,.
CCOC(=O)c1c(-c2ccccc2)csc1NC(=O)C(C)NCc1ccco1 (stereo not given),50µM,?,-,28µM,25µM,-
CCOC(=O)/C(N=Nc1c(C)n(C)n(-c2ccccc2)c1=O)=C(\C)O,-,-,-,-,-,-
CCOC(=O)c1cnc2ccc(C)cc2c1Nc1ccc(N(CC)CC)cc1,3.5µM,13µM,.,10µM,4.5µM,.
COc1ccc(NCc2cc3ccc(OC)cc3n(CC(=O)Nc3ccc(C)c(C)c3)c2=O)cc1,-,-,.,-,-,.
N#Cc1c(NCCCO)nc(NCc2ccccc2)c2c1CCN(Cc1ccccc1)C2,32µM,56µM,?,?,40µM,-
CNC(=O)C1CCC(Cn2c(=O)c3sccc3n(CC(=O)Nc3ccccc3)c2=O)CC1 (stereo not given),-,-,.,-,-,.
CSCc1nnc(NC(=O)c2ccc(S(=O)(=O)N(CC(C)C)CC(C)C)cc2)o1,-,.,.,.,-,.
SMILES,BAZ2B block,JMJD2A Tudor,Six1-Eya2 inh,HP1b binding inh,G9a block,CtBP-E1A blk
Cc1ccc(NC(=O)c2cc(NC(=O)c3ccco3)ccc2N2CCOCC2)cc1,-,-,-,-,-,-
CCOC(=O)C1C(c2ccc3c(c2)OCO3)NC(=O)NC1(O)C(F)(F)F (stereo not given),-,18µM,-,-,-[2.33 µM],-
CCOc1ccc(S(=O)(=O)Nc2ccc(C(=O)NCC(c3ccccc3)N(C)C)cc2)cc1 (stereo not given),-,-,-,-,.,-
CCOc1ccc(-c2cc(C(=O)NCCCOC)c3c(-c4ccc(CC)cc4)[nH]nc3n2)cc1,-,-,.,-,-,.
O=[N+]([O-])c1cccnc1N1CCN(c2ccccc2F)CC1,?,50µM,?,?,?,-
O=c1[nH][nH]cc1C=Nc1ccccc1O,40µM,-,-77,-,-[12.7 µM],-83
O=C(c1ccco1)[C@@H]1[C@@H]2C(=O)N(c3ccccc3)C(=O)[C@@H]2C2c3ccccc3C=CN21 (stereo not given in full),79µM,50µM,-,-,-[2.33 µM],-
CC(=Nc1ccccc1C)C1=C(O)CSC1=O,-,-,-,-,?,-
CCOc1nc2ccccc2cc1/C=C/C(=O)O,-,-,-,-,50µM,-
CN1/C(=C/C(=S)NC(=O)C2(C)CC2(Cl)Cl)C(C)(C)c2ccccc21 (stereo not given),20µM,35.5µM,-66.3,17.8µM,?,-71.7
COc1ccccc1N1CCN(c2nc3ccc(C(=O)c4ccccc4)cc3n3c(C)nnc23)CC1,-,-,.,-,?,.
CC(C)N(C(=O)CSc1nnc(-c2cc3ccccc3cc2O)n1Cc1ccco1)C(C)C,-,-,-,-,13µM,-
Cc1ccc(-n2nc(C)c3c(C)c(CCC(=O)NCc4ccc(Cl)cc4)c(C)nc32)cc1,-,-,.,-,-,.
O=C(Cn1nc(C(F)F)cc1C(F)F)NNC(=S)Nc1ccc(F)cc1,-,-,-,-,?,-
CN(C)C1C(=O)C(C(N)=O)C(=O)C2(O)C(=O)C3C(=O)c4c(O)ccc(Cl)c4C(O)C3CC12 (stereo not given),.,.,.,.,16µM,.
Cc1ccc(C)c(N2CCN(C(=O)c3cc4c(=O)n(Cc5cccs5)ccc4nc3C)CC2)c1,-,?,.,-,-,.
S=c1[nH]nc(-c2ccc3ccccc3n2)n1-c1ccccc1,-,?,-,-,1.58µM,-
Cc1cc2c(cc1S(=O)(=O)CCC(=O)N(C)Cc1ccccc1)OCC(=O)N2,13µM!,20µM!,-,?,11µM,-
Cc1ccc(C(C)C)cc1OCCOCCN1CCCC1,?,7.1µM,-,?,13µM,-
CCCCCCCC(=O)OCCOC(=O)CCCCCCC,.,.,.,.,-,.
COc1ccc2c(c1)c1c(c(=O)n(-c3cccc(C)c3)c(=O)n1CC(=O)N1CCCC1)n2C,?,-,.,-,?,.
O=C(Nc1cc(C(F)(F)F)ccc1Cl)c1cc(-c2cccs2)nc2ccccc12,-,-,.,-,-,.

# From PubChem BioAssay
